# According to PubChem BioAssay AID1240 (Sanford-Burnham Center for Chemical Genomics, 2008):
# Among all 50,000 compounds or so, about 800 (1.6%) showed an effect of 50% or more. Only a selection was taken, and strong results are over-represented in it overall.
# Target: Bcl-2-like protein 10 (Homo sapiens) (UniProt Q9HD36)
# Experiment: Phenotype converters, Bcl-B/TR3 peptide binding displacement, primary biochemical FP (AID 1240);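 further: 0% = Bcl-B with tracer peptide and DMSO and 100% = tracer peptide lacking Bcl-B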
# Conditions: GST-Bcl-B / FITC-TR3 peptide fluorescence polarization; stronger effect = higher value; compound at 3.75 mg/L
# Bcl-2-like protein 10 (Homo sapiens), sequence (Q9HD36 whole entry, looked up): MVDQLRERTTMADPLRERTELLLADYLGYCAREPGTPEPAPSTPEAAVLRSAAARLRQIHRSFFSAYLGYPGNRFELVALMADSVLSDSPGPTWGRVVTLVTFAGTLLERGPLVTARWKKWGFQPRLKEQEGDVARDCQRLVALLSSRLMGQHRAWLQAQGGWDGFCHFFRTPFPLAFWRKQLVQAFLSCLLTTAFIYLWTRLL
row,SMILES,displacement [%]
1,CCN(CC)Cc1c(O)ccc2c(-c3ccccc3)cc(=O)oc12,-8.3
2,CC(=O)c1ccc(NC(=O)c2ccc3c(c2)C(=O)N(c2ccc(C)c(C)c2)C3=O)cc1,8.9
3,Cc1c(O)nc(Nc2nc(C)c3ccccc3n2)[nH]c1=O,9
4,OCCCc1nc2ccccc2n1Cc1ccccc1,2.4
5,O=C(O)/C=C\C(=O)Nc1ccc(C(=O)c2ccccc2)cc1,3.2
6,CC1(C)CC(NC(=O)c2ccccc2F)CC(C)(C)N1,-12.3
7,Cc1ccc(Cl)cc1NC(=O)C(=O)NCc1ccco1,-13.4
8,Oc1ccc2ccccc2c1C=Nc1ccc2oc(-c3ccccc3Br)nc2c1,120
9,CC1=C(C(=O)OC(C)C)C(c2ccc(F)cc2)C(C(=O)OC(C)C)=C(C)N1,54.7
10,CCOC(=O)c1conc1-c1ccc(SC)cc1,6.5
11,COC(=O)C1=C(C)N(c2ccc(Br)cc2)/C(=C\c2ccc(OCC(=O)Nc3ccccc3OC)cc2)C1=O,20.3
12,CC(=O)NC1=NC(=O)/C(=C\c2ccc(C(C)C)cc2)S1,-10.2
13,O=C(/C=C/c1ccc(-c2cccc(Br)c2)o1)c1ccco1,11.8
14,O=C(COc1ccccc1[N+](=O)[O-])Nc1ccc2oc(-c3cccc4ccccc34)nc2c1,56.9
15,N#C/C(=C/c1ccc(O)cc1)C(=O)Nc1cccc(Br)c1,-32.7
16,O=C(CN1C(=O)/C(=C/c2ccccc2)SC1=S)Nc1cccc(Br)c1,11.9
17,Cc1cccc(NC(=O)C(=O)NCc2ccco2)c1C,11
18,Cc1cccc(NC(=O)c2cc3c(ccc4ccccc43)oc2=O)n1,-7
19,Cc1cccc(N2C(=O)CC(SC(=N)N3N=C(c4cccs4)CC3c3ccc(Br)cc3)C2=O)c1 (stereo unspecified),5.6
20,CCOn1c(=O)c(-c2cccs2)[n+]([O-])c2ccccc21,121
21,CC(=O)Oc1ccc(N2C(=O)C3C4C=CC(C4=C(C)C)C3C2=O)cc1 (stereo unspecified),-3.2
22,CN1C(=O)NC(=O)/C(=C/c2ccc(-c3ccc([N+](=O)[O-])cc3Cl)o2)C1=O,93.6

row,SMILES,displacement [%]
1,COc1cc2c(NCc3ccco3)cc(O)c(CC(=O)Nc3ccc(Cl)cc3)c2cc1OC,13
2,COc1ccc(-c2nnc(-c3cccc([N+](=O)[O-])c3)o2)cc1,5.8
3,C=CCc1cccc2cc(C(=O)Nc3ccc(OCC)cc3)c(=O)oc12,53.1
4,C/C(=N\N1CCN(c2ccccc2)CC1)c1ccc(F)cc1,-8.7
5,COc1ccccc1N1C(=O)c2ccc3c4c(ccc(c24)C1=O)CC3,13.4
6,CC(=O)NC1=NC(=O)/C(=C\c2ccc(-c3ccccc3C(=O)O)o2)S1,14.5
7,COC(=O)C1=C(C)N(C)C(=O)/C1=C\c1ccc2c(c1)OCO2,-0.7
8,Cc1cc2nc3s/c(=C/c4ccc5c(c4)OCO5)c(=O)n3c2cc1C,-11.4
9,CCOc1ccc(/C=C2/SC(NC(C)=O)=NC2=O)cc1OCC,54.6
10,O=c1[nH]c(=O)n(-c2ccc(Cl)cc2)c(O)c1C=Nc1cccc(F)c1,10
11,CCOC(=O)C1=C(C)N=c2s/c(=C\c3ccco3)c(=O)n2C1c1cccc(OC)c1 (stereo unspecified),-25.3
12,NC(CC(=O)OC1CCCCC1)C(=O)OC1CCCCC1 (stereo unspecified),74.3
13,COc1cc(/C=C2\SC(=S)N(CC(C)C)C2=O)ccc1O,91.5
14,CCOC(=O)C1=C(O)/C(=C/c2ccc(Br)cc2)SC1=Nc1ccc([N+](=O)[O-])cc1,15
15,COc1ccc(NC2(c3ccccc3)C(=O)c3c(Cl)c(Cl)c(Cl)c(Cl)c3C2=O)cc1,4.4
16,C(=C\c1ccco1)/C=N/Nc1nnc2c(n1)[nH]c1ccccc12,-1.8
17,COc1ccc(Cc2noc(-c3ccccc3C)n2)cc1,-6.7
18,O=C1C(=Cc2ccccc2)C(=O)c2ccccc21,17.6
19,CCOC(=O)C1=C(C)N=c2s/c(=C\c3ccc(Br)o3)c(=O)n2C1c1cccc(OC)c1 (stereo unspecified),10.7
20,O=C(c1ccccc1)N1CCN(C2CC(=O)N(CCc3ccccc3)C2=O)CC1 (stereo unspecified),3.9
21,CCOc1ccc(N2C(=O)NC(=O)/C(=C\c3ccc(-c4ccc([N+](=O)[O-])cc4OC)o3)C2=O)cc1,23
22,O=C(Nc1ccccc1)Nc1nnc(SCc2ccc(F)cc2)s1,13.5

row,SMILES,displacement [%]
1,COc1ccc2c(c1)cc(C(=O)NN)n2C,67.4
2,C=CCNC(=O)CN(c1ccc(OC)cc1OC)S(=O)(=O)c1ccc(C)cc1,8.5
3,O=c1c(-c2ccccc2)coc2cc(OCc3ccccc3Cl)ccc12,20.7
4,CCN1C(=O)/C(=C\c2cn(CCOc3ccccc3)c3ccccc23)SC1=S,20.9
5,COc1ccc(/C=C2\C(=O)NC(=S)N(c3cccc(Br)c3)C2=O)c(OC)c1,-0.7
6,COc1ccc(CC(c2nc3ccccc3[nH]2)C(C)c2nc3ccccc3[nH]2)cc1 (stereo unspecified),8
7,Cc1cc(/C=C2\C(=O)NC(=O)N(c3ccc4c(c3)OCO4)C2=O)c(C)n1-c1cccnc1,136
8,CN1C(=O)NC(=O)/C(=C\c2cc(Cl)c(OCC(=O)O)c(Cl)c2)C1=O,-3.5
9,COc1ccc(C2NC(=O)NC(C)=C2C(=O)Nc2cccc(Cl)c2)cc1 (stereo unspecified),11.4
10,Cc1c(O)ccc2c3c(c(=O)oc12)CCC3,12.3
11,O=C1NC(=O)/C(=C\c2ccc(Oc3ccc(C(F)(F)F)cc3[N+](=O)[O-])c(Cl)c2)S1,5.5
12,O=C(Nc1ccc(I)cc1)/C(=C\c1cccc([N+](=O)[O-])c1)NC(=O)c1cccs1,-0.6
13,O=c1/c(=C\c2ccccc2OCc2cccc3ccccc23)sc2nc3ccccc3n12,104
14,Clc1ccc(CN2CCN(/N=C\c3ccc(OCc4ccccc4)cc3)CC2)cc1,-9.5
15,CCCC(=O)Nc1ccc2nn(-c3ccc(F)cc3)nc2c1,0.6
16,CC(Oc1ccccc1)C(=O)NCc1cccnc1 (stereo unspecified),3.9
17,COc1ccc(OC)c(/C=c2\sc3nc4c(Br)c(C)c(C)cc4n3c2=O)c1,19.8
18,CCOC(=O)c1sc(NC(=O)COc2ccc(Cl)cc2C)c(C(=O)OCC)c1C,-5.1
19,CC(=O)Oc1ccccc1/C=C1\C=C(c2ccc(Br)cc2)OC1=O,12
20,COc1ccc([N+](=O)[O-])cc1-c1ccc(/C=C2\C(=O)NC(=O)N(c3cc(C)cc(C)c3)C2=O)o1,92.6
21,CCOC(=O)C1=C(C)N=c2s/c(=C\c3ccccc3F)c(=O)n2C1c1ccc(OC)c(OC)c1 (stereo unspecified),6.3
22,COc1cccc(-c2csc(-c3cc4cccc(OC)c4oc3=O)n2)c1,-23.1
